Several values for one entry are separate records, joined by “and”; a condition that tells them apart may be missing. Equal entries are not always repeated. For some of these results: Entries with a potency or affinity are not part of this list.
Experiments:
Design in all cases: scale not given: direction of the effect not stated beside the values
[1] = biological target: Protein translocase subunit SecA (Escherichia coli (strain K12)) (UniProt P10408); assay: Assay to Identify E. coli SecA ATPase Inhibitors; assay type: functional; conditions: 30 µM
[2] = biological target: T1, Ubiquitin-activating enzyme e1, putative (Leishmania donovani (strain BPK282A1)) (UniProt E9BSI1); assay: Leishmania donovani Ubiquitin Activating Enzyme (LdE1); assay type: functional; conditions: 30 µM
T1 sequence (whole entry): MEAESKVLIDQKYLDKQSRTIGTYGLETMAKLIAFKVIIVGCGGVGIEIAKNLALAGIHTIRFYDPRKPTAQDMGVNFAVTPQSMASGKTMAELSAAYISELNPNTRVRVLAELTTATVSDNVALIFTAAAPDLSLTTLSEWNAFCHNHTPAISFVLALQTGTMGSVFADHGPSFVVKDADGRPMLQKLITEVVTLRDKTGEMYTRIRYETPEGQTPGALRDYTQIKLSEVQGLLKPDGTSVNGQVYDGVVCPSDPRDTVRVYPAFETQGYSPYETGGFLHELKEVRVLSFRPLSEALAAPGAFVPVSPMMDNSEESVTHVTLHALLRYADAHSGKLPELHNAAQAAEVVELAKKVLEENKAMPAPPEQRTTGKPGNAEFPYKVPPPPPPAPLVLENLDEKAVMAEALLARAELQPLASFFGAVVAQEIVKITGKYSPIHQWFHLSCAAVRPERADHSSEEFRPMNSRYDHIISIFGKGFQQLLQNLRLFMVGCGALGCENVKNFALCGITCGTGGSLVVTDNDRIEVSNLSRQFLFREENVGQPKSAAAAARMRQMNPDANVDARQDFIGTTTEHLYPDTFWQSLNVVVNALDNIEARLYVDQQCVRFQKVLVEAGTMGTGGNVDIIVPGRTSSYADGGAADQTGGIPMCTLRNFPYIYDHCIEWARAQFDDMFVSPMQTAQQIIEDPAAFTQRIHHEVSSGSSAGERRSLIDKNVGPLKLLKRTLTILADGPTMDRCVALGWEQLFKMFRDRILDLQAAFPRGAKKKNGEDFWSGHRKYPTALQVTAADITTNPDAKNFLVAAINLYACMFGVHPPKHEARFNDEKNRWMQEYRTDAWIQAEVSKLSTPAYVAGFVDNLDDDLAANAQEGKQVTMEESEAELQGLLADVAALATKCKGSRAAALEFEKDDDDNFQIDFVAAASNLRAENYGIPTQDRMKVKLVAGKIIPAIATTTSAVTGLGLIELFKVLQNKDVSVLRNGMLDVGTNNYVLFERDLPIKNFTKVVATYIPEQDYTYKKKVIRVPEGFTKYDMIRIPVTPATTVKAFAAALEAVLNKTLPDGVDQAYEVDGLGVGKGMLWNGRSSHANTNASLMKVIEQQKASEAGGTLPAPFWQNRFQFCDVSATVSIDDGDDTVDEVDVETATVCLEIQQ

[3] = biological target: Sialic acid-binding Ig-like lectin 9 (Homo sapiens) (UniProt Q9Y336); assay: Hs-Siglec9 ALPHAscreen SOP 20170721; conditions: 10 µM
Trypanosoma cruzi = assay: Trypanosoma cruzi phosphomannomutase and mannose-1-phosphate guanylyltransferase assay; assay type: functional; conditions: 10 µM
[4] = biological target: T2, Arginase-2, mitochondrial (Homo sapiens) (UniProt P78540); assay: in vitro enzyme assay to detect the production of urea directly proportional to the activity of Arginase II; assay type: functional; conditions: 33.3 µM; note: in the data most compounds retested in dose-response had high values
T2 sequence (whole entry): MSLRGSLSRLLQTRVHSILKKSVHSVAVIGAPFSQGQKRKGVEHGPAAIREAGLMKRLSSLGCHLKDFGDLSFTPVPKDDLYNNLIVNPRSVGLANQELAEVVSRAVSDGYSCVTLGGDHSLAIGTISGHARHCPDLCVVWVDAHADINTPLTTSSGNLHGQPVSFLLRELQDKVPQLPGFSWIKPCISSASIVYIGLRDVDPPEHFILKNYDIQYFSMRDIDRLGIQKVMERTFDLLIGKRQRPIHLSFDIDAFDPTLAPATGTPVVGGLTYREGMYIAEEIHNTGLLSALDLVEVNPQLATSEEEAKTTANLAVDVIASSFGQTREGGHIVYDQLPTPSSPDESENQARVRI

N/A = assay: Trypanosoma cruzi proteasome luciferase counter-screen; assay type: functional; conditions: 9.37 µM
Homo sapiens = species on record: Homo sapiens; assay: To identify inhibition of the IFN signalling (Jak-Stat) pathway via expression of an eGFP reporter gene under the control of an IFN-stimulated response element (ISRE) containing MxA promoter.; assay type: functional; conditions: 30 µM
[5] = biological target: T3, Tyrosyl-tRNA synthetase, putative (Trypanosoma cruzi (strain CL Brener)) (UniProt Q4DSP6); assay: Trypanosoma cruzi tyrosyl tRNA synthetase (TcYRS) _High Tyrosine SOP; assay type: functional; conditions: 30 µM; note: in the data most compounds retested in dose-response had high values
T3 sequence (whole entry): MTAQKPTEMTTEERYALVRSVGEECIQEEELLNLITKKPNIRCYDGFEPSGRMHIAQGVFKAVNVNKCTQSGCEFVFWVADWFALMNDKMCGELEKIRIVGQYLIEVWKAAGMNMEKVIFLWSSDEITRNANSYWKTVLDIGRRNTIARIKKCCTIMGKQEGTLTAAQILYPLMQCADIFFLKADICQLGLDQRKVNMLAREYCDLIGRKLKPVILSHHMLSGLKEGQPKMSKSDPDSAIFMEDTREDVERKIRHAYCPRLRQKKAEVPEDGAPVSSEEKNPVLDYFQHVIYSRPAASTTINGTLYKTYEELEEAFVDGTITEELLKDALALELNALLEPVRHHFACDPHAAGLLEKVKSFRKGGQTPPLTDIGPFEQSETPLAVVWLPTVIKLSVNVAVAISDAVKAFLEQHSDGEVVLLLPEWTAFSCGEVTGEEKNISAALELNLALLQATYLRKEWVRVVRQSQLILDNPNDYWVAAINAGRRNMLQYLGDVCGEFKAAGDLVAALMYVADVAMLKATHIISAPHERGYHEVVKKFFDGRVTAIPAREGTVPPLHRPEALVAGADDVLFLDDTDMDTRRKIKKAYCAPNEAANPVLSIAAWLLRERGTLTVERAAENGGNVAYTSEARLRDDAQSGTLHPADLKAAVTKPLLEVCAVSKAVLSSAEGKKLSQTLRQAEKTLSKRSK

[6] = biological target: T3, Tyrosyl-tRNA synthetase, putative (Trypanosoma cruzi (strain CL Brener)); assay: Trypanosoma cruzi tyrosyl tRNA synthetase (TcYRS) SOP; assay type: functional; conditions: 30 µM
[7] = biological target: Chromo domain-containing protein 1 (Saccharomyces cerevisiae (strain ATCC 204508 / S288c) (Baker's yeast)) (UniProt P32657); assay: ScCHD-1 Enzyme Inhibition Assay; assay type: functional; conditions: 30 µM; note: in the data most compounds retested in dose-response had high values
[8] = biological target: T4, Proteasome subunit beta (Trypanosoma cruzi) (UniProt O96673); assay: Trypanosoma cruzi proteasome chymotrypsin-like activity (TcProtChymo) assay.; note: in the data most compounds retested in dose-response had high values; assay type: functional; conditions: 9.37 µM
T4 sequence (whole entry): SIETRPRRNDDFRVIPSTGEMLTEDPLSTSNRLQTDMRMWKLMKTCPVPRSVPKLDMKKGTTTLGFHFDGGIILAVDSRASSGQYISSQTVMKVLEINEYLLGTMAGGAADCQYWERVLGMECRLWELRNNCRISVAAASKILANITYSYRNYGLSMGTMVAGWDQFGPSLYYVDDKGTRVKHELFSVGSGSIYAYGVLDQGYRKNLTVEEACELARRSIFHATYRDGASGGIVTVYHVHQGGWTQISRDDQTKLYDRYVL

Sequence of Protein translocase subunit SecA (Escherichia coli (strain K12)) (P10408 whole entry): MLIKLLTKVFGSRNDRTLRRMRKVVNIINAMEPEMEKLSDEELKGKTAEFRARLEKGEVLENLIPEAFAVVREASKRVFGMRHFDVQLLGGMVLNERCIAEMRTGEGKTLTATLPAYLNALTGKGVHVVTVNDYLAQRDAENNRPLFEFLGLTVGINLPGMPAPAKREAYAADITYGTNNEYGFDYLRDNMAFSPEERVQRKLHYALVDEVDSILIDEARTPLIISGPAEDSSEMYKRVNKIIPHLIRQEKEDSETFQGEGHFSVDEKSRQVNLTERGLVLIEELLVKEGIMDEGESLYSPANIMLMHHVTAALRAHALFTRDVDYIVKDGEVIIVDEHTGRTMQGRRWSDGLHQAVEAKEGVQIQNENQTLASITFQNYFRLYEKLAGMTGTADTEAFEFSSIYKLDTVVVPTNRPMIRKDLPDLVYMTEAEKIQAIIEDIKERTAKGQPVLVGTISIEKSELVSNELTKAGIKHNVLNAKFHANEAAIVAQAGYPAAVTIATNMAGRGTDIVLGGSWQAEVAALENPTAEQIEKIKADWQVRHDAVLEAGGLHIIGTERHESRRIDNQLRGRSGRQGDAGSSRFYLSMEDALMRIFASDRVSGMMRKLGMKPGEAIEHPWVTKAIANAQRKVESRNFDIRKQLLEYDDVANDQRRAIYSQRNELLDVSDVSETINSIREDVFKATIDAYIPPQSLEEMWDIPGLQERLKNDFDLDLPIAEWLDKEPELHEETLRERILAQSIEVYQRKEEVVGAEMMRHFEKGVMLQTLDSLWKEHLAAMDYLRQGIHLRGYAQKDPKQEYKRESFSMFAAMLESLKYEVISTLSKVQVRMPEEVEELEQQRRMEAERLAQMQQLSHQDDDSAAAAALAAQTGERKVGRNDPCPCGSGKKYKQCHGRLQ
Sequence of Sialic acid-binding Ig-like lectin 9 (Homo sapiens) (Q9Y336 whole entry): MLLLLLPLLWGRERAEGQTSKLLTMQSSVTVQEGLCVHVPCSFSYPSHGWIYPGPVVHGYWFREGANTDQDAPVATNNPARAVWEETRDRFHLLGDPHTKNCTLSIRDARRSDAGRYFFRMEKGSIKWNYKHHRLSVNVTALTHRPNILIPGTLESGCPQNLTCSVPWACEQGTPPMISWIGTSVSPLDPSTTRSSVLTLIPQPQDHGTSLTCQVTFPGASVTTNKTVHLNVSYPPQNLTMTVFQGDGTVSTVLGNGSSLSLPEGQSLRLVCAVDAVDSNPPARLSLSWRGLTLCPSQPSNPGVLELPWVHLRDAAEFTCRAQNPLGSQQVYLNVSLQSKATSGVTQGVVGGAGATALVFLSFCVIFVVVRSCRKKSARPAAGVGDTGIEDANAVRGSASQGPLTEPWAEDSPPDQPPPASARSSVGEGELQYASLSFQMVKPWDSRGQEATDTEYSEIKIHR
Sequence of Chromo domain-containing protein 1 (Saccharomyces cerevisiae (strain ATCC 204508 / S288c) (Baker's yeast)) (P32657 whole entry, the tested form may be a part): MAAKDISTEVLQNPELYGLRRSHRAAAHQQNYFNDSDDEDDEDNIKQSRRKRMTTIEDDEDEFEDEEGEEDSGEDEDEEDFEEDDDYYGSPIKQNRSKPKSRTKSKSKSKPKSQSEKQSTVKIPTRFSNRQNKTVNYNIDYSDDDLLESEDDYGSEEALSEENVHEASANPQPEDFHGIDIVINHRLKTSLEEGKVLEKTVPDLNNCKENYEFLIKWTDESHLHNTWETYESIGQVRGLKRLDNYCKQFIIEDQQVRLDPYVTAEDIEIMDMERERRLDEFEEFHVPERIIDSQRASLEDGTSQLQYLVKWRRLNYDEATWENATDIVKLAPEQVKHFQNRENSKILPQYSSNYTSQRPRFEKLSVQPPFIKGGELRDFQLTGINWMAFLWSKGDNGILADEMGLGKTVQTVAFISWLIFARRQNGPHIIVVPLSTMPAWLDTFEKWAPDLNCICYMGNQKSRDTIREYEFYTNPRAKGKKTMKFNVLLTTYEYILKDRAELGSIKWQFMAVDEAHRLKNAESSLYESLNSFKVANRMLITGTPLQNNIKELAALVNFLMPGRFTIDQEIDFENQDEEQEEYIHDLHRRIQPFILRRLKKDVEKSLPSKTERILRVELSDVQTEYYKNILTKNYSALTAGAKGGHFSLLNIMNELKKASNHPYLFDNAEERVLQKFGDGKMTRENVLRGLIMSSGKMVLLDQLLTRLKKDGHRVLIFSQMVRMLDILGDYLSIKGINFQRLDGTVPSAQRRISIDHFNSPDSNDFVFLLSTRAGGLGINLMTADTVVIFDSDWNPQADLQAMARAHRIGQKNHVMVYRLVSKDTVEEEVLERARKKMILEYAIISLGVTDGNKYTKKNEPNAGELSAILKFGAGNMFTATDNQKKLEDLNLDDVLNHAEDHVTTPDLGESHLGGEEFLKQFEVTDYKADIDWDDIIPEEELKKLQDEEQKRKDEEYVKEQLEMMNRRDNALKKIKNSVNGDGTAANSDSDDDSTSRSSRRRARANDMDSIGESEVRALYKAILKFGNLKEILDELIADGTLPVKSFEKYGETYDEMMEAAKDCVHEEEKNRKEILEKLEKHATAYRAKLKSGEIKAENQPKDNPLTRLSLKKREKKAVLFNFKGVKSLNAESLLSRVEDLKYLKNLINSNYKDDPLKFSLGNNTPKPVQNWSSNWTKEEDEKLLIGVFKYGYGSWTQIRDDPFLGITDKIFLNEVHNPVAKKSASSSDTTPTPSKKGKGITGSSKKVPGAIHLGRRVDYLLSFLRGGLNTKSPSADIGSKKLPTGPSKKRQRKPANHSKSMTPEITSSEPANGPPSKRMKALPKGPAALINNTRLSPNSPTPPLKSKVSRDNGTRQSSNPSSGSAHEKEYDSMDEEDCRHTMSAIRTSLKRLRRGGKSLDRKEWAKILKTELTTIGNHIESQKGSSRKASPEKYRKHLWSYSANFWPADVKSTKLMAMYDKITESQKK

SMILES	Percent Effect [1]	Percent Effect [2]	Percent Effect [3]	Percent Effect (Trypanosoma cruzi)	Percent Effect [4]	Percent Effect (N/A)	Percent Effect (Homo sapiens)	Percent Effect [5]	Percent Effect [6]	Percent Effect [7]	Percent Effect [8]
COc1ccccc1OC1CCN(Cc2cnc(N(C)C)nc2)CC1	-8.85%	0%	3.25%	-1.84%	-3.15%	13.7% and 17.2%	1.97%	3.72%	9.76%	-4%	–
CCn1ccnc1CN1CCC(CCC(=O)Nc2ccccc2Cl)CC1	-1.09%	5.41%	7.23%	6.89%	12.2%	–	10.8%	1.6%	7.32%	83.4%	-1.37%
COC1CC2(CCN(Cc3ccc4c(c3)OCO4)CC2)C1	-2.7%	24.7%	-4%	-2.63%	1.83%	–	-11.4%	6.76%	12.5%	-8.26%	10%
COCC(=O)N1CCC2(CCN(Cc3ccccn3)CC2)CC1	-4.25%	6.49%	6.7%	4.77%	11.7%	–	-3.67%	1.58%	5.13%	15%	12.3%
c1ccc(CN2CCc3nnc(CN4CCCCC4)n3CC2)nc1	-8.66%	1.3%	-4.58%	-3.41%	-4.86%	–	0.921%	0.526%	2.56%	-0.472%	18.1%
CC(C)N1CC(C(=O)NCc2ccnc(-n3cccn3)c2)CC1=O (stereo not given)	-1.72%	12.8%	-8.26%	0.469%	8.2%	–	25.3%	5.26%	13.2%	-3.04%	3.33%
CS(=O)(=O)N1CCC2(CC1)CC(CC(=O)NC1CC1)c1ccccc12 (stereo not given)	-4.87%	9.09%	1.58%	2.04%	-3.24%	–	-6.07%	4.74%	10.3%	0.815%	15.4%
O=C(c1cc(Cl)c2c(c1)OCO2)N1CCCC(n2ccnc2)C1 (stereo not given)	-2.43%	5.33%	3.84%	2.01%	0%	–	9.8%	-6.84%	5.13%	-5.15%	7.72%
CC(C)n1ccnc1C1CCN(C(=O)c2cc[nH]n2)CC1	-1.49%	8.11%	10.9%	5.53%	14.3%	–	31.6%	7.98%	19.5%	-4.41%	13.2%
Cc1ccc(OC2(C(=O)O)CCN(C(=O)c3ccc(F)cc3)CC2)cn1	-6.12%	-2.7%	27.8%	9.41%	-1.05%	–	-18.1%	2.66%	7.32%	-1.29%	1.88%
COCCN1C(=O)C[C@@H]2[C@H]1CCN2C(=O)COc1ccccc1	-4.5%	6.49%	-2.28%	-3.02%	-4.86%	–	-17.9%	2.63%	10.3%	-1.49%	15.6%
CC(C)c1nccn1-c1cccc(C2CCCN2S(=O)(=O)N(C)C)n1 (stereo not given)	1.33%	-17.3%	-5.7%	-2.76%	-1.77%	–	39.9%	4.23%	10%	-18%	14.8%
Cc1cnn(CC2CCCN2CC(=O)Nc2nc(C)cs2)c1 (stereo not given)	-2%	7.79%	11.1%	0.746%	5.12%	–	2.04%	12.8%	21.2%	-5.41%	-1.4%

— ChEMBL document CHEMBL3988442, “University of Dundee, Small-Polar-MMV Screening Library” (2021)
